Laboratory results reported in PubChem BioAssay AID2284360 (EPA ToxCast).
Inconclusive results are not listed. Activity calls are given as the source filed them. The calls were made as follows: active = hit-call score of the fitted dose curve at least 0.9, where 1 is the maximum; inconclusive = response in the unintended direction; inactive = score below 0.9.

assay: ATG_M_19_EcoTox2: Attagene TRANS-FACTORIAL EcoTox-2 HepG2 Assay for M19 Transcription Factor (Internal Marker)
Protocol: ATG_EcoTox2 is a cell-based, multiplexed assay created by modifying the existing Attagene TRANS-FACTORIAL system to include a panel of nuclear receptors from some or all the following species: human (Homo sapiens), african clawed frog (Xenopus laevis), rainbow trout (Oncorhynchus mykiss), japanese medaka (Oryzias latipes), and zebrafish (Danio rerio). The ECOTOX2-FACTORIAL format uses HepG2, a human liver cell line, with measurements taken at 24 hours after chemical dosing in a 24-well plate. ATG_M_19_EcoTox2 is one of 29 assay components calculated in the ATG_EcoTox2 assay. It is designed to make measurements of mRNA induction, a form of inducible reporter, as detected with fluorescence intensity signals by Reverse transcription polymerase chain reaction (RT-PCR) and Capillary electrophoresis technology.The assay endpoint ATG_M_19_EcoTox2 was analyzed in the positive analysis fitting direction relative to DMSO as the negative control and baseline of activity. Using a type of inducible reporter, measures of mRNA for gain-of-signal activity can be used to understand the background control at the transcription factor-level as they relate to the gene. Furthermore, this assay endpoint can be referred to as a secondary readout, because this assay has produced multiple assay endpoints where this one serves a background control function. To generalize the intended target to other relatable targets, this assay endpoint is annotated to the background measurement intended target family, where the subfamily is internal marker.
Human liver HepG2 cells are transiently transfected with multiple reporter transcription units (MRTUs) in 6-well plates using FuGene 6 reagent (Roche; 3 ml FuGene/1 mg DNA). The MRTU constructs are regulated by a cis-regulating element (promoter). Each RTU expresses a GAL4-UAS that regulates the transcription of a nearby target reporter gene sequence. A major difference between the CIS and TRANS system is that in CIS activities of endogenous TFs are measured, whereas the TRANS assay evaluates changes in activities of exogenous, chimeric NR-Gal4 proteins. […] At the end of 24 hour incubation, total RNA was isolated using TriZol reagent (Invitrogen). The isolated RNA is then reverse-transcribed using oligo(dT) primer and Mo-MLV reverse transcriptase (Invitrogen) with DNAse I (Ambion) treatment for 30 min. The one-tenth of the produced cDNA was amplified by PCR using Taq DNA polymerase (Invitrogen) and two reporter sequence-specific primers. […] The fragments were purified using Qiaquick PCR columns (Qiagen), analyzed on an ABI 3130xL genetic analyzer (Applied Biosystems) with peak positions identified by using a set of X-rhodamine (ROX)-labeled MapMarker1000 molecular weight standards (BioVentures). […]

| Structure (SMILES) | outcome |
| --- | --- |
| Cc1ccc(C)c(OCCCC(C)(C)C(=O)O)c1 | inactive |
| C[C@@H]1C[C@H]2[C@@H]3CCC4=CC(=O)C=C[C@]4(C)[C@@]3(F)[C@@H](O)C[C@]2(C)[C@@]1(O)C(=O)COP(=O)(O)O | inactive |
| CC(C)(Oc1ccc(CCNC(=O)c2ccc(Cl)cc2)cc1)C(=O)O | inactive |
| CC(C)(Oc1ccc(Cl)cc1)C(=O)O | inactive |
